# Data taken from PubChem BioAssay (NCATS).
# Where “and” joins values, the source holds several entries; their conditions need not be identical. Identical values can stand only once. Records with an inconclusive call do not appear. More than one record can exist for a structure, and the calls need not agree. Calls of active or inactive are those of the source. Unless noted, calls come from the whole dose curve; as a rule, active = well fitted curve in either direction with a large enough effect (not every such curve was filed as active); inconclusive = small, poorly fitted or top-dose-only effect, or another doubt; inactive = flat fitted curve, though single readings scatter.
# Key:
# [1] = AP1 Signaling Pathway (AID 357); details: ME-180 AP-1-bla reporter, EGF-induced, beta-lactamase ratio, 5 h;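 note: ME-180 reporter cells stimulated with EGF at its EC50 level; % is set by controls: 0 for no effect and ±100 for the full control effect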
# Method in brief: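 First, ME-180 AP-1-bla cells were cultured overnight at 37 °C in low-serum Opti-MEM. Next, titrated compounds with EC50 EGF were incubated 5 hours. Finally, CCF4 was added for 2.5 hours and the 460/530 nm ratio recorded.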
# [2] = biological target: Cytochrome P450 1A2 (Homo sapiens) (UniProt P05177); assay: p450-cyp1a2 (AID 410; calls by dose curve; note: potency is the fitted concentration of half-maximal effect;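 for activity change, negative = inhibition: -100% = full effect of reference inhibitor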); details: recombinant CYP1A2, luciferin-ME demethylation, luminescence; series mostly up to 25.6 µM
# Method in brief: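 Luminescent demethylation readout: Luciferin-ME (100uM, equal to Km) turned over by 20nM CYP1A2 for 60 min at room temperature after NADPH regeneration addition, following 10 min compound preincubation. Normalization used 57 uM furafylline as full inhibition.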
# [3] = Stat Signaling Pathway (AID 446); details: ME-180 (cervical carcinoma) SIE beta-lactamase reporter, IL-6 stimulated, 5 h;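 note: ME-180 cervical cancer cells given 40 pM IL-6 alongside compound; SIE-controlled beta-lactamase reporter measured as 460/530 nm FRET emission ratio; % is set by controls: 0 for no effect and ±100 for the full control effect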
# Method in brief: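 Emission at 460 and 530 nm (excitation 405 nm) reports SIE-controlled beta-lactamase in ME-180 cells. Cells received compound with 40 pM IL-6 for 5 hrs at 37 C; data scaled between 300 pM IL-6 and 125 nM JAK-inhibitor controls.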
# [4] = biological target: Glucocorticoid receptor (Homo sapiens) (UniProt P04150); assay: GR-GFP Redistribution (AID 450;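 active = compounds whose dose series gives a full or clear partial fitted curve of increased nuclear translocation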; note: potency is the fitted concentration of half-maximal effect); details: U2OS GR-GFP nuclear translocation, laser cytometry, 2 h
# [5] = biological target: Glucocorticoid receptor (Homo sapiens) (UniProt P04150); assay: GR-EFC Redistribution (AID 451; calls by dose curve; note: potency is the fitted concentration of half-maximal effect); details: CHO-K1 GR-EFC translocation, beta-gal luminescence, 2 h
# Method in brief: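 CHO-K1 cells expressing nuclear EA and GR-ED fragments of b-gal; compounds titrated up to 46 uM final, 2 h at 37 C. GR nuclear translocation read as complemented b-gal luminescence after 1 h RT detection.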
# [6] = biological target: Mitogen-activated protein kinase 10 (Mus musculus) (UniProt Q61831); assay: JNK3 AlphaScreen Assay (AID 530); details: JNK3 lysate, c-Jun phosphorylation; series mostly up to 57.1 µM;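 note: kinase came from lysate of stimulated human HepG2 cells; signal reports phosphorylation of biotinylated GST-cJun 1-79 at Ser73 with 10 µM ATP; % is set by controls: 0 for no effect and ±100 for the full control effect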
# Method in brief: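 Activity was read by AlphaScreen after JNK3-containing HepG2 lysate (cytokine pre-activated) phosphorylated biotinylated GST-cJun with 10 uM ATP at room temperature. Phospho-Ser73 cJun antibody with Protein-A acceptor beads provided detection.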
# [7] = NFAT Signaling Pathway (AID 444); details: Jurkat NFAT-bla M1, carbachol, beta-lactamase ratio, 5 h;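 note: carbachol stimulus at about its EC50 of 1 µM final; % is set by controls: 0 for no effect and ±100 for the full control effect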
# Method in brief: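 Jurkat cells with NFAT-driven β-lactamase reporter and co-expressed M1 receptor, stimulated with carbachol (final 1 uM, ~EC50), compound titration, 5 h at 37 °C. CCF4 loaded 1 h at RT; 460/530 nm ratio gave %activity and AC50.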
# [8] = Cell Viability - BJ (AID 421; calls by dose curve;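 note: potency is the fitted concentration of half-maximal effect; cells exposed to compound for 40 hours at 37 °C before readout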); details: BJ fibroblast viability, qHTS
# Method in brief: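 Cytotoxicity in human BJ foreskin fibroblasts is scored as loss of cellular ATP after a 40-hour exposure, measured by luciferase luminescence. Controls are DMSO and 100 uM tamoxifen.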
# [9] = Cell Viability - Jurkat (AID 426;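 active = dose-dependent loss of cell ATP signal giving a full or clear fitted curve, ranked by lower potency value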;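 note: potency is the fitted concentration of half-maximal effect; cells exposed to compound for 40 hours at 37 °C before ATP read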); details: qHTS
# Method in brief: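 Cytotoxicity taken as drop in cellular ATP (CellTiter-Glo luminescence, 20 min room temperature) after 40 hr, 37C treatment of 5000 Jurkat Clone E6-1 cells per well; concentration-response fitted with Hill equation for AC50.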
# [10] = Cell Viability - Hek293 (AID 427;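 active = compounds whose dose-response curve shows a full or clear partial loss of cell viability, called from curve shape rather than a numeric limit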;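 note: potency is the fitted concentration of half-maximal effect; cells exposed to compound for 40 hours at 37 °C before reading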); details: qHTS
# Method in brief: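 qHTS, human embryonic kidney (adenovirus-transformed) cells; 40 hr cpd, 37 °C; CellTiter-Glo ATP luminescence. Norm: DMSO = 0, 100 uM tamoxifen = 100% inhibition. Hill-fit AC50.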
# [11] = Cell Viability - HepG2 (AID 433; calls by dose curve;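 note: potency is the fitted concentration of half-maximal effect; potency for ATP loss meaning cytotoxicity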); details: qHTS
# Method in brief: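 Cytotoxicity is scored as loss of intracellular ATP in HepG2 cells exposed to compounds for 40 h. Concentration-response curves, normalized to DMSO and 100 uM tamoxifen, give AC50 values.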
# [12] = Cell Viability - MRC5 (AID 434; calls by dose curve;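 note: potency is the fitted concentration of half-maximal effect; cells exposed to compound for 40 hours at 37 °C; potency reflects cytotoxicity seen as loss of intracellular ATP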); details: MRC5 lung fibroblast viability, qHTS
# Method in brief: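 ATP luminescence read-out (CellTiter-Glo, 20 min RT) after 40 hr, 37 °C compound exposure of 1500 MRC5 cells/well. Data normalized to DMSO (basal) and 100 uM tamoxifen (100% inhibition); AC50 from standard Hill equation.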
# [13] = Cell Viability - SK-N-SH (AID 435; calls by dose curve; note: potency is the fitted concentration of half-maximal effect); details: SK-N-SH neuroblastoma cell viability qHTS
# Method in brief: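 Cells seeded at 1500 per well and incubated 5 hr at 37 °C. Compound added, then 40 hr at 37 °C. CellTiter-Glo added, 20 min at room temperature, luminescence read.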
# [14] = Cell Viability - N2a (AID 540; active = well fitted curve in the direction sought with a large enough effect; an effect the other way counts as inactive or inconclusive;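 note: plate controls were DMSO alone for no effect and tamoxifen control for full effect; nearly all actives have a fitted effect of over 45% in size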); details: N2a mouse neuroblastoma cell viability; activity change, negative = cytotoxicity: at 92.2 µM (top of the series)
# Method in brief: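 CellTiter-Glo ATP luminescence, read 20 min after reagent at room temperature, reported viability following 40 h compound treatment at 37 °C. N2a mouse neuroblastoma cells seeded 1500/well; Hill equation gave AC50.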
# [15] = Cell Viability - HUV-EC-C (AID 542; active = well fitted curve in the direction sought with a large enough effect; an effect the other way counts as inactive or inconclusive; note: % is set by controls: 0 for no effect and ±100 for the full control effect; nearly all actives have a fitted effect of over 35% in size); details: HUV-EC-C endothelial cell viability, qHTS; series mostly up to 92.2 µM
# Method in brief: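 CellTiter-Glo luminescence measured ATP loss in HUV-EC-C cells (1000/well) after 40 hr compound exposure at 37 °C, in complete culture medium. Concentration-response data were Hill-fitted to give AC50.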
# [16] = Cell Viability - H-4-II-E (AID 543; active = well fitted curve in the direction sought with a large enough effect; an effect the other way counts as inactive or inconclusive; note: % is set by controls: 0 for no effect and ±100 for the full control effect; nearly all actives have a fitted effect of over 35% in size); details: H-4-II-E rat hepatoma viability; series mostly up to 92.2 µM
# Method in brief: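 CellTiter-Glo luminescence (intracellular ATP) measured after 40 h compound exposure at 37 °C in H-4-II-E rat hepatoma cells seeded at 1500/well. Values are AC50s fitted with the standard Hill equation.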
# [17] = Cell Viability - Renal Proximal Tubule (AID 545; active = well fitted curve in the direction sought with a large enough effect; an effect the other way counts as inactive or inconclusive;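 note: 0% = DMSO only and -100% = 100 µM tamoxifen; nearly all actives have a fitted effect of over 40% in size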); details: renal proximal tubule cells viability, primary cells of rat origin; series mostly up to 91.7 µM
# Method in brief: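 Cytotoxicity is scored as a concentration-dependent drop in cellular ATP in primary rat renal proximal tubule cells exposed for 40 hr. AC50 derives from Hill modelling.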
# Sequence of Glucocorticoid receptor (Homo sapiens) (P04150 whole entry, looked up, the tested form may be a part): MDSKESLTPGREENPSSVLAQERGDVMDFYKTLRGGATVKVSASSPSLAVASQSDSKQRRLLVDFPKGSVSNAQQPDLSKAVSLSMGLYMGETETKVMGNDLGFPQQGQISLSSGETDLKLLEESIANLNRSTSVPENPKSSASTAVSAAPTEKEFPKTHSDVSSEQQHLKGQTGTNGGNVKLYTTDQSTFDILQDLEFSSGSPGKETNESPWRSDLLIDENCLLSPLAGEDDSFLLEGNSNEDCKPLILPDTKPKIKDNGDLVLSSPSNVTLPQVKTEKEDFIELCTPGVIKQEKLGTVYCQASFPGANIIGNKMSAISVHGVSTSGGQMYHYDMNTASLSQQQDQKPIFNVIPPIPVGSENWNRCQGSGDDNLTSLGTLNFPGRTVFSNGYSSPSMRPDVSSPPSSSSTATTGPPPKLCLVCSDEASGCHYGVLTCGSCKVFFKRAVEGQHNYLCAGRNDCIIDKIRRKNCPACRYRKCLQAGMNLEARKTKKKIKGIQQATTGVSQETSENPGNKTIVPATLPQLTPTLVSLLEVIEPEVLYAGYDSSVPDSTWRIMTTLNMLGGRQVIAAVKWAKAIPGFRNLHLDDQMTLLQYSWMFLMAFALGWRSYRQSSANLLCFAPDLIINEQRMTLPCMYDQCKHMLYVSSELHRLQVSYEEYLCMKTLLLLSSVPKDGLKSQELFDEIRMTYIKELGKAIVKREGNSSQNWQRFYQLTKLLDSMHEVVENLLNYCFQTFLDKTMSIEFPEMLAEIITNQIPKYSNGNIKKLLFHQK
# Sequence of Cytochrome P450 1A2 (Homo sapiens) (P05177 whole entry, looked up): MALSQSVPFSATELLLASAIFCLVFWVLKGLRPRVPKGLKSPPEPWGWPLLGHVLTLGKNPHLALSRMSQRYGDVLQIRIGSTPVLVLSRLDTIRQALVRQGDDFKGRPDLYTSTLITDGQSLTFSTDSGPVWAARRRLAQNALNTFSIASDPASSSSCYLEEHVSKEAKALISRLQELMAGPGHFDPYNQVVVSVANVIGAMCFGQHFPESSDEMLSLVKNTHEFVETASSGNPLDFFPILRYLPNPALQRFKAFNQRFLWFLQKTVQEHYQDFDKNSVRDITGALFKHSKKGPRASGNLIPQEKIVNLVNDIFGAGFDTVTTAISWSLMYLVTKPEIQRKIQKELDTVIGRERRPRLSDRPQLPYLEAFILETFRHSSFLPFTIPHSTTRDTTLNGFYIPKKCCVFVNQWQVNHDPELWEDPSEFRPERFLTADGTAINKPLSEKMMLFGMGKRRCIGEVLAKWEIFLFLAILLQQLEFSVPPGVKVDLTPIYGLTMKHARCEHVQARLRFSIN
smiles,measurement,setting,value
CCCCN(CCCC)CCCOC(=O)c1ccc(N)cc1,"activity change, negative = inhibition",[1]; at 17.2 µM (top of the series),-6.24% (inactive) and -3.31% (inactive)
same,Potency,[2],10 µM (active)
same,"activity, negative = inhibition",[3]; at 17.2 µM (top of the series),-8.33% (inactive) and 3.52% (inactive)
same,Potency,[4],> 20.6 µM (inactive)
same,Potency,[5],> 20.6 µM (inactive)
same,Potency,[6],inactive
CCN(CC)CCNC(=O)c1cc(Cl)c(N)cc1OC,"activity change, negative = inhibition",[1]; at 17.2 µM (top of the series),0.248% (inactive) and 1.7% (inactive)
same,"activity change, negative = inhibition",[1]; at 38 µM (top of the series),17% (inactive)
same,Potency,[2],15.8 µM (active)
same,"activity change, negative = inhibition",[7]; at 17.2 µM (top of the series),-0.325% (inactive) and -6.2% (inactive)
same,"activity change, negative = inhibition",[7]; at 38 µM (top of the series),4.1% (inactive)
same,"activity, negative = inhibition",[3]; at 17.2 µM (top of the series),16.4% (inactive) and -2.07% (inactive)
same,"activity, negative = inhibition",[3]; at 38 µM (top of the series),-26.6% (inactive)
same,Potency,[6],inactive
C[C@@H]1C[C@H]2[C@@H]3C[C@H](F)C4=CC(=O)C=C[C@]4(C)[C@@]3(F)[C@@H](O)C[C@]2(C)[C@@]1(O)C(=O)CO,"activity change, negative = inhibition",[1]; at 17.2 µM (top of the series),-11.1% (inactive)
same,"activity change, negative = inhibition",[7]; at 17.2 µM (top of the series),-28.6% (inactive)
same,"activity, negative = inhibition",[3]; at 17.2 µM (top of the series),-0.0687% (inactive)
CCCn1cnc2c1c(=O)n(CCCCC(C)=O)c(=O)n2C,"activity change, negative = inhibition",[1]; at 38 µM (top of the series),-2.42% (inactive)
same,Potency,[2],12.6 µM (active)
same,"activity change, negative = inhibition",[7]; at 38 µM (top of the series),9.62% (inactive)
same,"activity, negative = inhibition",[3]; at 38 µM (top of the series),10.7% (inactive)
same,Potency,[4],> 46 µM (inactive)
same,Potency,[5],> 46 µM (inactive)
same,Potency,[6],inactive
Nc1ccc(S(=O)(=O)Nc2nccs2)cc1,"activity change, negative = inhibition",[1]; at 17.2 µM (top of the series),-3.49% (inactive)
same,Potency,[2],inactive
same,Potency,[8],> 92 µM (inactive)
same,Potency,[9],> 92 µM (inactive)
same,Potency,[10],> 92 µM (inactive)
same,Potency,[11],> 92 µM (inactive)
same,Potency,[12],> 92 µM (inactive)
same,Potency,[13],> 92 µM (inactive)
same,"activity change, negative = inhibition",[7]; at 17.2 µM (top of the series),2.2% (inactive)
same,"activity, negative = inhibition",[3]; at 17.2 µM (top of the series),-1.46% (inactive)
same,Potency,[4],> 20.6 µM (inactive)
same,Potency,[5],> 20.6 µM (inactive)
same,Potency,[6],inactive
same,"activity change, negative = cytotoxicity",[14],-2.29% (inactive)
same,Potency,[15],inactive
same,Potency,[16],inactive
same,Potency,[17],inactive
OCCN1CCN(CCCN2c3ccccc3Sc3ccc(Cl)cc32)CC1,"activity change, negative = inhibition",[1]; at 17.2 µM (top of the series),25.4% (inactive) and 10.4% (inactive)
same,"activity change, negative = inhibition",[1]; at 38 µM (top of the series),7.4% (inactive)
same,"activity, negative = inhibition",[3]; at 17.2 µM (top of the series),-2.44% (inactive) and -12% (inactive)
same,"activity, negative = inhibition",[3]; at 38 µM (top of the series),-28.9% (inactive)
same,Potency,[4],> 20.6 µM (inactive)
same,Potency,[5],> 46 µM (inactive) and > 20.6 µM (inactive)
same,Potency,[6],inactive
Cc1cc(N)c2ccccc2[n+]1CCCCCCCCCC[n+]1c(C)cc(N)c2ccccc21,"activity change, negative = inhibition",[1]; at 17.2 µM (top of the series),-20.8% (inactive)
same,Potency,[2],inactive and 10 µM (active) and 15.8 µM (active)
same,"activity change, negative = inhibition",[7]; at 38 µM (top of the series),-78.7% (active)
same,"activity, negative = inhibition",[3]; at 17.2 µM (top of the series),-1.05% (inactive)
same,"activity, negative = inhibition",[3]; at 38 µM (top of the series),-10.8% (inactive)
same,Potency,[4],> 46 µM (inactive) and > 20.6 µM (inactive)
same,Potency,[5],> 46 µM (inactive) and > 20.6 µM (inactive)
same,Potency,[6],inactive
